Data as given in the supplement of paper PMC12669032.

Experiments:
Assay in all cases: growth AUC relative to DMSO control (median of replicates) (fraction); higher = more growth (less inhibition), active = hit call of the paper
Details in all cases: 20 µM; 24 h;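 active = AUC reduced over 20% with Padj below 0.05 in at least 2 of 3 replicates; inactive = otherwise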
Akkermansia muciniphila = tested on: Akkermansia muciniphila
Procedure, shortened: (§1)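 For each compound at 20 µM (1% DMSO), gut bacterial monocultures seeded at OD600 0.05 grew anaerobically in mGAM at 37 °C in round-bottom 96-well plates. Hourly OD600 readings over 24 h gave growth curves whose minimum OD was set to 0. Area under these curves was normalised to the plate median of solvent-only wells, or to row and column medians on the industrial chemical plate. Values are medians of three biological replicates grown on separate days.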

Bacteroides caccae = tested on: Bacteroides caccae
Procedure, shortened: as §1

Bacteroides clarus = tested on: Bacteroides clarus
Procedure, shortened: as §1

Bacteroides dorei = tested on: Bacteroides dorei
Procedure, shortened: as §1

Bacteroides stercoris = tested on: Bacteroides stercoris
Procedure, shortened: as §1

[1] = tested on: Bacteroides thetaiotaomicron
Procedure, shortened: as §1

Bacteroides uniformis = tested on: Bacteroides uniformis
Procedure, shortened: as §1

[2] = tested on: Bifidobacterium longum subsp. longum
Procedure, shortened: as §1

Clostridium difficile = tested on: Clostridium difficile
Procedure, shortened: as §1

Collinsella aerofaciens = tested on: Collinsella aerofaciens
Procedure, shortened: as §1

Measured: growth AUC

N#Cc1c(Cl)c(Cl)c(Cl)c(C#N)c1Cl
active: Bacteroides clarus 0.563 | Bacteroides stercoris 0.566 | [1] 0.0851 | Bacteroides uniformis 0.218 | [2] 0.782
inactive: Akkermansia muciniphila 0.96 | Bacteroides caccae 0.984 | Bacteroides dorei 0.931 | Clostridium difficile 0.997 | Collinsella aerofaciens 0.864

Oc1ccccc1-c1ccccc1
inactive: Akkermansia muciniphila 1.03 | Bacteroides caccae 1.04 | Bacteroides clarus 1.03 | Bacteroides dorei 1.02 | Bacteroides stercoris 1.04 | [1] 1.01 | Bacteroides uniformis 1.01 | [2] 0.965 | Clostridium difficile 1.04 | Collinsella aerofaciens 1.01

O=c1oc2ccccc2c(O)c1C1CC(c2ccc(-c3ccccc3)cc2)Cc2ccccc21 (stereo not given)
active: Bacteroides clarus 0.66 | Bacteroides stercoris 0.00795 | [1] 0.76
inactive: Akkermansia muciniphila 0.831 | Bacteroides caccae 0.895 | Bacteroides dorei 0.904 | Bacteroides uniformis 0.858 | [2] 0.886 | Clostridium difficile 0.803 | Collinsella aerofaciens 0.975

c1coc(-c2nc3ccccc3[nH]2)c1
inactive: Akkermansia muciniphila 1.03 | Bacteroides caccae 0.937 | Bacteroides clarus 1 | Bacteroides dorei 0.919 | Bacteroides stercoris 1.17 | [1] 0.96 | Bacteroides uniformis 0.968 | [2] 1.04 | Clostridium difficile 0.971 | Collinsella aerofaciens 0.945

CCc1nn(C)c(C(=O)NCc2ccc(Oc3ccc(C)cc3)cc2)c1Cl
inactive: Akkermansia muciniphila 0.877 | Bacteroides caccae 0.935 | Bacteroides clarus 0.932 | Bacteroides dorei 0.974 | Bacteroides stercoris 0.633 | [1] 0.967 | Bacteroides uniformis 0.984 | [2] 0.81 | Clostridium difficile 1.04 | Collinsella aerofaciens 0.952

CCOP(=S)(OCC)SCSC(C)(C)C
inactive: Akkermansia muciniphila 1.04 | Bacteroides caccae 0.964 | Bacteroides clarus 1.01 | Bacteroides dorei 0.963 | Bacteroides stercoris 0.988 | [1] 0.998 | Bacteroides uniformis 1.02 | [2] 1.13 | Clostridium difficile 0.888 | Collinsella aerofaciens 0.96

NC(=S)c1c(Cl)cccc1Cl
inactive: Akkermansia muciniphila 0.917 | Bacteroides caccae 0.943 | Bacteroides clarus 0.97 | Bacteroides dorei 0.935 | Bacteroides stercoris 1.01 | [1] 1.03 | Bacteroides uniformis 0.972 | [2] 1.05 | Clostridium difficile 1.02 | Collinsella aerofaciens 0.962

O=C1C=C(N(Cc2ccc(Cl)nc2)CC(F)F)CO1
inactive: Akkermansia muciniphila 0.98 | Bacteroides caccae 0.991 | Bacteroides clarus 0.991 | Bacteroides dorei 0.977 | Bacteroides stercoris 1.25 | [1] 1.01 | Bacteroides uniformis 0.997 | [2] 1.01 | Clostridium difficile 0.978 | Collinsella aerofaciens 0.994

CN(C)C(=S)[S-].CN(C)C(=S)[S-].[Zn+2]
active: Bacteroides stercoris 0.799 | [1] 0.694
inactive: Akkermansia muciniphila 0.76 | Bacteroides caccae 0.876 | Bacteroides clarus 0.965 | Bacteroides dorei 0.857 | Bacteroides uniformis 0.819 | [2] 0.884 | Clostridium difficile 0.945 | Collinsella aerofaciens 0.969

CCN(CC)C(=O)C(C)Oc1cccc2ccccc12 (stereo not given)
inactive: Akkermansia muciniphila 0.935 | Bacteroides caccae 0.996 | Bacteroides clarus 0.976 | Bacteroides dorei 0.981 | Bacteroides stercoris 1.05 | [1] 0.984 | Bacteroides uniformis 0.958 | [2] 0.989 | Clostridium difficile 0.965 | Collinsella aerofaciens 0.999

CCOc1ccc(C(C)(C)COCc2cccc(Oc3ccccc3)c2)cc1
inactive: Akkermansia muciniphila 1.08 | Bacteroides caccae 0.967 | Bacteroides clarus 1.03 | Bacteroides dorei 0.967 | Bacteroides stercoris 0.792 | [1] 0.958 | Bacteroides uniformis 1.05 | [2] 1.48 | Clostridium difficile 1.04 | Collinsella aerofaciens 0.967

Cc1cccc(C)c1N(Cn1cccn1)C(=O)CCl
inactive: Akkermansia muciniphila 1.02 | Bacteroides caccae 0.829 | Bacteroides clarus 0.997 | Bacteroides dorei 0.974 | Bacteroides stercoris 1.01 | [1] 0.987 | Bacteroides uniformis 0.969 | [2] 1.07 | Clostridium difficile 1.01 | Collinsella aerofaciens 0.952

CN=C=S
inactive: Akkermansia muciniphila 0.945 | Bacteroides caccae 1.01 | Bacteroides clarus 0.977 | Bacteroides dorei 0.988 | Bacteroides stercoris 1.07 | [1] 1 | Bacteroides uniformis 1 | [2] 1.05 | Clostridium difficile 1.01 | Collinsella aerofaciens 1.02

CCCCCCCCSC(=O)Oc1cc(Cl)nnc1-c1ccccc1
inactive: Akkermansia muciniphila 1.01 | Bacteroides caccae 0.983 | Bacteroides clarus 0.983 | Bacteroides dorei 0.99 | Bacteroides stercoris 0.981 | [1] 1.02 | Bacteroides uniformis 0.91 | [2] 0.966 | Clostridium difficile 0.981 | Collinsella aerofaciens 0.973

Clc1ccc(C(c2ccc(Cl)cc2)C(Cl)Cl)cc1
active: Bacteroides stercoris 0.662
inactive: Akkermansia muciniphila 1.03 | Bacteroides caccae 0.927 | Bacteroides clarus 0.899 | Bacteroides dorei 0.888 | [1] 0.933 | Bacteroides uniformis 0.984 | [2] 1.06 | Clostridium difficile 1.03 | Collinsella aerofaciens 0.873

COP(=S)(OC)Oc1ccc([N+](=O)[O-])c(C)c1
inactive: Akkermansia muciniphila 0.998 | Bacteroides caccae 0.992 | Bacteroides clarus 0.968 | Bacteroides dorei 0.984 | Bacteroides stercoris 0.969 | [1] 0.99 | Bacteroides uniformis 0.97 | [2] 1.04 | Clostridium difficile 0.988 | Collinsella aerofaciens 0.952

O=S(=O)(c1ccc(O)cc1)c1ccc(O)cc1
inactive: Akkermansia muciniphila 0.921 | Bacteroides caccae 0.97 | Bacteroides clarus 1 | Bacteroides dorei 1.01 | Bacteroides stercoris 0.977 | [1] 0.996 | Bacteroides uniformis 0.987 | [2] 0.949 | Clostridium difficile 0.997 | Collinsella aerofaciens 0.976

CCOP(=S)(OCC)Oc1ccc(Cl)cc1Cl
inactive: Akkermansia muciniphila 0.962 | Bacteroides caccae 1.03 | Bacteroides clarus 0.963 | Bacteroides dorei 1.02 | Bacteroides stercoris 1.04 | [1] 0.979 | Bacteroides uniformis 0.987 | [2] 1.04 | Clostridium difficile 1.02 | Collinsella aerofaciens 1.04

COP(=O)(OC)Oc1ccc([N+](=O)[O-])cc1
inactive: Akkermansia muciniphila 1.17 | Bacteroides caccae 0.989 | Bacteroides clarus 1.03 | Bacteroides dorei 1.02 | Bacteroides stercoris 1.01 | [1] 0.991 | Bacteroides uniformis 1 | [2] 1.07 | Clostridium difficile 1.04 | Collinsella aerofaciens 0.948

Cc1ccc(N(SC(F)(Cl)Cl)S(=O)(=O)N(C)C)cc1
inactive: Akkermansia muciniphila 0.918 | Bacteroides caccae 1 | Bacteroides clarus 1 | Bacteroides dorei 1.04 | Bacteroides stercoris 1.02 | [1] 1.02 | Bacteroides uniformis 1.03 | [2] 1.03 | Clostridium difficile 0.991 | Collinsella aerofaciens 0.989

COc1nc(C)nc(NC(=O)NS(=O)(=O)c2ccccc2Cl)n1
inactive: Akkermansia muciniphila 0.942 | Bacteroides caccae 1 | Bacteroides clarus 0.959 | Bacteroides dorei 0.99 | Bacteroides stercoris 0.929 | [1] 0.958 | Bacteroides uniformis 1 | [2] 0.938 | Clostridium difficile 1.02 | Collinsella aerofaciens 1.04

Clc1cccc(Cl)c1Cl
inactive: Akkermansia muciniphila 0.898 | Bacteroides caccae 1.04 | Bacteroides clarus 0.992 | Bacteroides dorei 0.997 | Bacteroides stercoris 0.945 | [1] 1.02 | Bacteroides uniformis 1.01 | [2] 1.04 | Clostridium difficile 0.996 | Collinsella aerofaciens 0.973

c1ccc2c(c1)ccc1c3ccccc3sc21
inactive: Akkermansia muciniphila 1.03 | Bacteroides caccae 0.999 | Bacteroides clarus 0.987 | Bacteroides dorei 0.969 | Bacteroides stercoris 1 | [1] 0.998 | Bacteroides uniformis 0.972 | [2] 1.25 | Clostridium difficile 1.02 | Collinsella aerofaciens 0.99

CC(C)N1C(=O)N(c2ccccc2)CSC1=NC(C)(C)C
inactive: Akkermansia muciniphila 0.893 | Bacteroides caccae 0.957 | Bacteroides clarus 0.902 | Bacteroides dorei 0.946 | Bacteroides stercoris 0.977 | [1] 0.927 | Bacteroides uniformis 0.981 | [2] 0.99 | Clostridium difficile 1.02 | Collinsella aerofaciens 0.971

Nc1cc(Cl)cc(Cl)c1
inactive: Akkermansia muciniphila 1.1 | Bacteroides caccae 0.895 | Bacteroides clarus 1.04 | Bacteroides dorei 1.03 | Bacteroides stercoris 1.33 | [1] 1.01 | Bacteroides uniformis 1.04 | [2] 1.08 | Clostridium difficile 1 | Collinsella aerofaciens 0.984

CC(C)N(C(=O)COc1nnc(C(F)(F)F)s1)c1ccc(F)cc1
active: Akkermansia muciniphila 0.411
inactive: Bacteroides caccae 1.05 | Bacteroides clarus 1.02 | Bacteroides dorei 0.996 | Bacteroides stercoris 0.973 | [1] 0.952 | Bacteroides uniformis 0.907 | [2] 1.03 | Clostridium difficile 0.955 | Collinsella aerofaciens 1.01

Clc1ccc(Cl)cc1
inactive: Akkermansia muciniphila 1.01 | Bacteroides caccae 0.991 | Bacteroides clarus 0.989 | Bacteroides dorei 0.899 | Bacteroides stercoris 1.08 | [1] 1.01 | Bacteroides uniformis 1.01 | [2] 1.07 | Clostridium difficile 0.987 | Collinsella aerofaciens 0.972

Cc1[nH]c(=O)n(C(C)(C)C)c(=O)c1Cl
inactive: Akkermansia muciniphila 1.07 | Bacteroides caccae 1 | Bacteroides clarus 0.993 | Bacteroides dorei 0.96 | Bacteroides stercoris 0.979 | [1] 1 | Bacteroides uniformis 0.981 | [2] 0.978 | Clostridium difficile 0.997 | Collinsella aerofaciens 0.924

O=[N+]([O-])c1cc(C(F)(F)F)c(Cl)c([N+](=O)[O-])c1Nc1ncc(C(F)(F)F)cc1Cl
inactive: Akkermansia muciniphila 1.01 | Clostridium difficile 0.914 | Collinsella aerofaciens 0.886
active: Bacteroides caccae 0.55 | Bacteroides clarus 0.322 | Bacteroides dorei 0.672 | Bacteroides stercoris 0.00814 | [1] 0.0138 | Bacteroides uniformis 0.0147 | [2] 0.705
